Data published in PubChem BioAssay (NCATS).
“And” between values parts separate entries of the source, which are not always exact repeats. Identical values can stand only once. Records with an inconclusive call do not appear. Entries that show only a call come without a potency. Values without a mark were called inactive. The source made the active and inactive calls. The call rests on the fitted dose curve; in most records, active means well fitted curve in the direction sought with a large enough effect; inconclusive means small, poorly fitted or top-dose-only effect, or another doubt; inactive means no such curve, though single readings can be large; an effect the other way counts as inactive or inconclusive.

Legend:
Furin (Homo sapiens) = Furin (Homo sapiens) (UniProt P09958); test: Furin counterscreen qHTS for Zika virus inhibitors (AID 1347149); further: nearly all actives have a fitted effect of over 70% in size; further: potency means the concentration at half of the fitted maximal effect;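 on activity change, negative = inhibition: purified recombinant full-length human furin enzyme at 5 nM; fluorescence gain from furin cutting a BOC-RVRR-AMC peptide substrate over 15 min; top concentration of the series differs between compounds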
Chain of Furin (Homo sapiens) (P09958 whole entry, looked up): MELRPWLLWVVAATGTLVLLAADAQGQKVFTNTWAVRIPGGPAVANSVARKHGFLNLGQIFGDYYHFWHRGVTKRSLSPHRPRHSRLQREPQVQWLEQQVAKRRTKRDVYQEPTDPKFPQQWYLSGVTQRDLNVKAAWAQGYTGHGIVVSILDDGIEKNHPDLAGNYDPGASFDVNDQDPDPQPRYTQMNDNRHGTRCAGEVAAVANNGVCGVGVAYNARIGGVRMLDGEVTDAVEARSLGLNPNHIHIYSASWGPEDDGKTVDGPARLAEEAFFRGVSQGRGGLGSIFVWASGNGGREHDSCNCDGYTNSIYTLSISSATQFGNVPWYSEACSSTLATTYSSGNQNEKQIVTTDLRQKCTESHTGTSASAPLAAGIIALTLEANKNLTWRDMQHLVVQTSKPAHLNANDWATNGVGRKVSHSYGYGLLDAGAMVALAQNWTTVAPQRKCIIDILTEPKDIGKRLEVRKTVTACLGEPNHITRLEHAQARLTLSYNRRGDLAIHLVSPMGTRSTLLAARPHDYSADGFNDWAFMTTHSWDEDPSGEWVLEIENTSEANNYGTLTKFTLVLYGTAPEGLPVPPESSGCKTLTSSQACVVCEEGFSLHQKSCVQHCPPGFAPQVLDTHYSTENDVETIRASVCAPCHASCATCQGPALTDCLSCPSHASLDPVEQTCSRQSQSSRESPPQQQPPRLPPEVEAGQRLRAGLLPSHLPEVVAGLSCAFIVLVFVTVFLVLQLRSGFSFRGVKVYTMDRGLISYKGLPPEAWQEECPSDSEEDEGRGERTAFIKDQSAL
Procedure, shortened: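 Counterscreen measures cleavage of 2 microM BOC-RVRR-AMC, below its ~15 microM Km, by 5 nM full-length human furin at pH 7.0 after a 15-min compound preincubation. Inhibition derives from the 15-min fluorescence increase at 37C.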

[1] = Confirmatory screen GU Rhodamine qHTS for Zika virus inhibitors qHTS (AID 1347157); further: potency means the concentration at half of the fitted maximal effect; nearly all actives have a fitted effect of over 70% in size
Procedure, shortened: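 Compounds, tested up to 114 microM, were incubated for 15 minutes with 25 nM unlinked NS2B-NS3 protease at pH 8.0. Cleavage of 1.5 microM Rhodamine110 substrate was then followed by fluorescence for 15 minutes.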

[2] = Confirmatory screen NINDS Rhodamine qHTS for Zika virus inhibitors (AID 1347161); further: potency means the concentration at half of the fitted maximal effect; nearly all actives have a fitted effect of over 60% in size
Procedure, shortened: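 Kinetic fluorescence (Ex 480 nm, Em 540 nm) over 15 min with 1.5 microM Rhodamine110 peptide and 25 nM linked protease.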

[3] = test system: Zika virus NS2B-NS3 protease (linked); test: 384 well plate NINDS AMC confirmatory qHTS for Zika virus inhibitors (AID 1347163); further: nearly all actives have a fitted effect of over 50% in size; further: potency means the concentration at half of the fitted maximal effect;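 on activity change, negative = inhibition: linked protease at 5 30 or 60 nM final depending on run; fluorescence of AMC released from Ac-VKTGKR-AMC peptide cleaved by the protease; top concentration of the series differs between compounds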
Procedure, shortened: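 Fluorescence at 355/460 nm was read after 25 minutes of cleavage of 30 microM Ac-VKTGKR-AMC at room temperature, in the dark. Before substrate addition, compounds (up to 1 mM final) sat ~15 minutes with 5, 30 or 60 nM linked protease. Signals were normalized to no-enzyme and no-inhibitor wells.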

[4] = Tertiary RLuc qRT-PCR qHTS assay for Zika virus inhibitors (AID 1347169); further: nearly all actives have a fitted effect of over 55% in size; further: potency means the concentration at half of the fitted maximal effect; on activity change, negative = inhibition: top concentration of the series differs between compounds
Procedure, shortened: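 Orthogonal cell-based infection assay using recombinant ZIKV-RLuc (Cambodian) in Vero cells; compound added prior to virus at MOI 1-2. Incubation lasts 48-72 hrs at 37 degrees C before live-cell Renilla substrate is added and luminescence measured.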

[5] = qHTS to identify inhibitors of the type 1 interferon - major histocompatibility complex class I in skeletal muscle: primary screen against the NCATS Pharmaceutical Collection (AID 1347407);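 further: luminescence of HiBiT knocked into endogenous HLA-B as interferon-induced MHC class I level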; further: potency means the concentration at half of the fitted maximal effect
Procedure, shortened: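 Cells were seeded with 4 ng/ml IFN-beta, incubated 1 h, then dosed with compounds over eight 1:5 steps up to 46 uM final. After 24 h at 37 C, HiBiT lytic reagent was added and luminescence read after 10 min lysis in the dark.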

[6] = test system: Zika virus NS2B-NS3 protease; test: Primary screen GU AMC qHTS for Zika virus inhibitors (AID 1347154); further: nearly all actives have a fitted effect of over 70% in size; further: potency means the concentration at half of the fitted maximal effect
Procedure, shortened: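 Unlinked Zika NS2B hydrophilic domain–NS3 protease complex at 25 nM in 10 mM Tris-HCl pH 8.0, 0.01% Tween 20, with an AMC peptide substrate. Fluorescence change (340/450 nm) over 15 min at room temperature, normalized to controls, fitted to 4-parameter Hill.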

[7] = test system: Zika virus NS2B-NS3 protease (linked construct); test: Confirmatory screen NINDS AMC qHTS for Zika virus inhibitors (AID 1347152); conditions: Purified linked NS2B-NS3, AMC substrate fluorescence; further: potency means the concentration at half of the fitted maximal effect; nearly all actives have a fitted effect of over 70% in size
Procedure, shortened: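 In this dose-response qHTS, AMC release from 10 microM Bz-Nle-KRR-AMC by 1 nM linked protease is measured over 15 minutes (about 20% conversion) at pH 8.0. Percent inhibition is fitted to a 4-parameter Hill curve.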

[8] = ZIKV-mCherry secondary qHTS for Zika virus inhibitors (AID 1347158); further: top concentration of the series differs between compounds
Procedure, shortened: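 Compounds were tested in Vero monkey kidney cells infected with recombinant mCherry-expressing Zika virus at MOI 1 for 48-72 h at 37 °C. Fixed cells were nuclear-stained and imaged, and infection rate was taken as the fraction of mCherry-positive cells.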

[9] = Vero cells viability qHTS for Zika virus inhibitors (AID 1347167)
Procedure, shortened: (§1)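 qHTS titration; 24-48 h compound exposure, 37 degrees C/5% CO2; DMEM, 4% FBS; CellTiter Glo ATP luminescence.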

[10] = HepG2 cells viability qHTS for Zika virus inhibitors (AID 1347168)
Procedure, shortened: as §1

[11] = test system: Zika virus NS2B-NS3 protease (unlinked complex); test: Confirmatory screen GU AMC qHTS for Zika virus inhibitors (AID 1347153); conditions: Recombinant NS2B-NS3 protease, AMC substrate fluorescence
Procedure, shortened: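 Unlinked NS2B-NS3 complex (25 nM) in 10 mM Tris-HCl pH 8.0, 0.01% Tween 20 preincubated 15 min with compound, then 10 microM Bz-Nle-KRR-AMC (Km 18.3 µM). Fluorescence change over 15 min, normalized, Hill-fitted.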

[12] = test system: Zika virus NS2B-NS3 protease (linked construct); test: 384 well plate NINDS Rhodamine confirmatory qHTS for Zika virus inhibitors (AID 1347164); conditions: rhodamine-110 peptide substrate fluorescence; further: potency means the concentration at half of the fitted maximal effect; nearly all actives have a fitted effect of over 65% in size
Procedure, shortened: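 Compounds are incubated about 15 minutes with linked protease (5, 30 or 60 nM final). Rhodamine 110-tagged Ac-LKRR substrate (10 microM final) is added and fluorescence measured after 25 minutes.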

[13] = test system: Zika virus NS2B-NS3 protease (unlinked); test: Optimization of GU AMC qHTS for Zika virus inhibitors: Unlinked NS2B-NS3 protease assay (AID 1347151); further: series mostly up to about 52 µM; nearly all actives have a fitted effect of over 80% in size
Procedure, shortened: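 Percent inhibition is derived from the 15-min change in AMC fluorescence, normalized against no-inhibitor and no-enzyme controls, then fitted to a 4-parameter Hill curve. Aprotinin was the intraplate control.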

Q: Which results are given for `CC(C)=CCOc1ccc(/C=C/C(=O)c2ccc(OCC=C(C)C)cc2OCC(=O)O)cc1`?
A: Potency (Furin (Homo sapiens)): 66.3 µM (active); Potency [1]: 5.62 µM (active); Potency [2]: 6.31 µM (active); Potency [3]: 39.8 µM (active); activity change, negative = inhibition [4]: 84.9% [at 5.25 µM]; Potency [5]: inactive

Q: Which Potency [6] does the source give for `CCCCCCCCCCCCCC[N+](C)(C)Cc1ccccc1` here?
A: Its Potency is “inactive”.

Q: With `Nc1nc(N)c(-c2ccccc2)s1` as the compound, how does the Potency [6] read?
A: Its Potency is “inactive”.

Q: Which Potency [6] does the source give for `COc1ccc(C(Cl)=C(c2ccc(OC)cc2)c2ccc(OC)cc2)cc1` here?
A: Its Potency is “inactive”.

Q: Which Potency (Furin (Homo sapiens)) does the source give for `CCC(CC)(CC(=O)Nc1cccc(/C=C/c2nc(C3CCC3)cs2)c1)C(=O)O` here?
A: Its Potency is 21.5 µM (active).

Q: And the Potency [7]?
A: The Potency was 24.1 µM (active).

Q: And the Potency [6]?
A: Its Potency is “inactive”.

Q: And the outcome [8]?
A: Its outcome is “inactive”.

Q: And the Potency [2]?
A: The Potency was 22.1 µM (active).

Q: And the Potency [3]?
A: Its Potency is “inactive”.

Q: And the outcome [9]?
A: The outcome was “inactive”.

Q: And the Potency [10]?
A: The Potency was “inactive”.

Q: And the Potency [4]?
A: Its Potency is “inactive”.

Q: What does the source list for `C=C1c2cccc(O)c2C(O)=C2C(=O)[C@]3(O)C(O)=C(C(N)=O)C(=O)[C@@H](N(C)C)[C@@H]3[C@@H](O)[C@H]12`?
A: Potency (Furin (Homo sapiens)): 8.55 µM (active); Potency [11]: 19.2 µM (active); Potency [6]: 3.98 µM (active) and 2.99 µM (active); outcome [8]: inactive; Potency [3]: 8.91 µM (active) and 316 µM (active); Potency [12]: 251 µM (active); outcome [9]: inactive; Potency [10]: inactive; Potency [4]: inactive

Q: For `O=C(O)CCNC(=O)c1ccccc1`, which Potency [6] is on record?
A: The Potency was “inactive”.

Q: Which Potency [6] does the source give for `CCN1CCN(C(=O)N[C@@H](C(=O)N[C@@H]2C(=O)N3C(C(=O)O)=C(CSc4nnnn4C)CS[C@H]23)c2ccc(O)cc2)C(=O)C1=O` here?
A: Its Potency is “inactive”.

Q: With `CC(C)(C)NCC(O)COc1cccc2c1C[C@H](O)[C@H](O)C2` (stereo partly drawn) as the compound, how does the Potency [6] read?
A: The Potency was “inactive”.

Q: With `OC(C#CCN1CCCC1)(c1ccccc1)c1ccccc1` as the compound, how does the Potency [6] read?
A: The Potency was “inactive”.

Q: For `O=C(c1ccc(F)cc1)C1CCN(CCn2c(=S)[nH]c3ccccc3c2=O)CC1`, which Potency [6] is on record?
A: Its Potency is “inactive”.

Q: Which Potency [6] does the source give for `CCCCC(CC)COC(=O)c1ccc(N(C)C)cc1` (stereo not drawn) here?
A: Its Potency is “inactive”.

Q: With `CCc1ccc(C(=O)C(C)CN2CCCCC2)cc1` (stereo not drawn) as the compound, how does the Potency [6] read?
A: The Potency was “inactive”.

Q: Which Potency (Furin (Homo sapiens)) does the source give for `C[C@H]1O[C@@H](O[C@H]2CC[C@@]3(C)[C@H](CC[C@@H]4[C@@H]3C[C@@H](O)[C@]3(C)[C@@H](C5=CC(=O)OC5)CC[C@]43O)C2)C[C@H](O)[C@@H]1O[C@H]1C[C@H](O)[C@H](O[C@H]2C[C@H](O)[C@H](O[C@@H]3O[C@H](CO)[C@@H](O)[C@H](O)[C@H]3O)[C@@H](C)O2)[C@@H](C)O1` here?
A: Its Potency is “inactive”.

Q: What about the outcome [13] of the same compound?
A: The outcome was “inactive”.

Q: What about the Potency [6] of the same compound?
A: Its Potency is “inactive”.

Q: And the outcome [9]?
A: The outcome was “inactive”.

Q: What about the Potency [10] of the same compound?
A: The Potency was “inactive”.

Q: And the Potency [4]?
A: The Potency was 0.415 µM (active).

Q: And the Potency [5]?
A: The Potency was 0.528 µM (active).

Q: With `CC1=C(C(=O)O)N2C(=O)[C@@H](NC(=O)[C@H](N)c3ccccc3)[C@H]2SC1` as the compound, how does the Potency [6] read?
A: The Potency was “inactive”.

Q: Which Potency [6] does the source give for `CC1(C)OC[C@@H]2O[C@@]3(C(=O)O)OC(C)(C)O[C@H]3[C@@H]2O1` here?
A: The Potency was “inactive”.
